Screening results deposited in PubChem BioAssay by National Center for Advancing Translational Sciences (NCATS).
This is a sample that favours compounds with a hit; in the whole collection about 10% have one here.
Sfp PPTase inh = qHTS Assay for Inhibitors of Bacillus subtilis Sfp phosphopantetheinyl transferase (PPTase). Biochemical Sfp PPTase activity, qHTS. 4'-phosphopantetheinyl transferase ffp (Bacillus subtilis), Q9F4F7. Potency, µM, without a hit: largest response in the series, negative = inhibition, usual class: inhibitors. AID 1490, 2009. 3.5% of 310,000 active;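 further: the enzyme is Sfp with the accession as filed and its product quenches rhodamine fluorescence; potency means the concentration at half of the fitted maximal effect; 0% = enzyme reaction without inhibitor and -100% = no enzyme wells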
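Reaction rates are the 30-min fluorescence difference (ex 525, em 598 nm) in wells containing 15 nM Sfp, 5 uM rhodamine-CoA and 12.5 uM BHQ-2-YbbR at pH 7.6 with 10 mM MgCl2.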
CCT chaperon mod = High-Throughput Screening for Modulators of Cytosolic Chaperonin Activity; purified chaperonin ATPase assay, HTRF ADP detection, 30 min; activity change, % (concentration not given with the values), hits read low; 0.3% of 360,000 active; in the data active means activity change below about -30%; further: on the % scale 0 is the no-effect control and ±100 the full control effect
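ATPase activity: ADP formed was measured by HTRF Transcreener (665/615 nm ratio) after 30 min at 37 deg C with 10 uM ATP. Compounds screened at one 76 uM concentration against 40 or 20 nM TRiC in Tris pH 7.4/KCl/MgCl2/DTT buffer.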
G9a inh = qHTS Assay for Inhibitors of Histone Lysine Methyltransferase G9a. G9a H3K9 monomethylation, AlphaScreen, 2 h. 8.8% of 350,000 active. Potency, µM (highest dose often 102 µM), for inactives: at the highest dose activity, negative = inhibition, usual class: inhibitors. AID 504332, 2011. Histone-lysine N-methyltransferase EHMT2 (Homo sapiens), Q96KQ7; further: potency means the concentration at half of the fitted maximal effect; on the % scale 0 is the no-effect control and ±100 the full control effect; nearly all actives have a fitted effect of over 75% in size
Target sequence (Q96KQ7 913-1193 limits assumed): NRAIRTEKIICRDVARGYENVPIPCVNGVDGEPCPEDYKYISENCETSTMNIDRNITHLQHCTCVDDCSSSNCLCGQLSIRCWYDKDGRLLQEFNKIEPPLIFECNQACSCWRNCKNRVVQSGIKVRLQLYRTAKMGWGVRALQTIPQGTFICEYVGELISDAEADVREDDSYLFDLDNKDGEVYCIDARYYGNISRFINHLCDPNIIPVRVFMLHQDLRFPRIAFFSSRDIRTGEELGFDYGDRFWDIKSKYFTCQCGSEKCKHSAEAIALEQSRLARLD
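Step 1: enzyme (final 20 nM) with compound, 15 min RT. Step 2: substrate peptide 500 nM and SAM 20 uM, 2 h RT. Step 3: anti-H3K9me1 antibody and AlphaScreen beads, 10 min, then plate read.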
Mm-Cpn inhibitor = Inhibitors of TCP-1 ring complex (TRiC) of Methanococcus maripaludis (MmCpn): qHTS; Chaperonin Mm-Cpn (Methanococcus maripaludis); purified Mm-Cpn ATPase, ADP Transcreener TR-FRET; Potency, µM (highest dose often 76.9 µM), for the others: at the highest dose activity, negative = inhibition, actives largely listed as inhibitors; 0.031% of 330,000 active; AID 504842, 2011; further: potency means the concentration at half of the fitted maximal effect; on the % scale 0 is the no-effect control and ±100 the full control effect; nearly all actives have a fitted effect of over 80% in size
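ATP (10 uM final) was added to archaeal chaperonin (25 nM final) after 10 min exposure to test compound at 37°C; after 30 min further incubation, ADP was detected by competitive TR-FRET.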
PLK1 PBD inh = qHTS for Inhibitors of PLK1-PDB (polo-like kinase 1 - polo-box domain): Primary Screen. Potency, µM, for the others: max response, negative = inhibition, usual class: inhibitors. 2.8% of 360,000 active. Plk1 PBD binding of FITC phosphopeptide, fluorescence polarization. AID 720504, 2013. Serine/threonine-protein kinase PLK1 (Homo sapiens), P53350; further: potency means the concentration at half of the fitted maximal effect; series mostly up to about 57 µM; on the % scale 0 is the no-effect control and ±100 the full control effect; nearly all actives have a fitted effect of over 65% in size
VDR inh = Inhibitors of the vitamin D receptor (VDR): qHTS. Vitamin D3 receptor (Homo sapiens), P11473. VDR-SRC2-3 peptide fluorescence polarization, 2 h. Potency, µM, for the others: max response, negative = inhibition, actives largely listed as inhibitors. 0.93% of 400,000 active; further: potency means the concentration at half of the fitted maximal effect; on the % scale 0 is the no-effect control and ±100 the full control effect
Target sequence (P11473 whole entry, looked up): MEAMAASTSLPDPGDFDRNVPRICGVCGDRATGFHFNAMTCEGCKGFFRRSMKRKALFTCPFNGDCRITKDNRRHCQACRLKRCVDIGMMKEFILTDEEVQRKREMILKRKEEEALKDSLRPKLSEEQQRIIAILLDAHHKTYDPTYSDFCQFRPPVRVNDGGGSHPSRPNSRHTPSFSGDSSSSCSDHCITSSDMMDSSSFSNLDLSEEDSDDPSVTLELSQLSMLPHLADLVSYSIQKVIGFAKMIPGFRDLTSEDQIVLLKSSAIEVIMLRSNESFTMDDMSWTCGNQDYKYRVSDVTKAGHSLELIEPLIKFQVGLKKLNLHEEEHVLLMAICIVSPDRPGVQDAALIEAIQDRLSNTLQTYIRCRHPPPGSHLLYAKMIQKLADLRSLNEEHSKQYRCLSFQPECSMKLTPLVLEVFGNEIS
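Two reagent solutions held at 4 deg C in the dark were dispensed, compounds pinned at 23 nl, and the mixture incubated 2 h at room temperature. Read-out: fluorescence polarization of VDR–SRC2-3 peptide binding.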
USP1 UbRho = Inhibitors of USP1/UAF1: Hit Validation in Primary Assay | shares compounds with VDR inh | Ub-Rhodamine cleavage, fluorescence kinetic read | Potency, µM (titrated, usually from 56.8 µM), for the others: at the top dose activity change, negative = inhibition, most hits filed as inhibitors | 50% of 50 active | AID 540327, 2011
VDR confirm = qHTS for Inhibitors of the vitamin D receptor (VDR): Hit Validation in Primary Screen; AID 602199, 2012; 89% of 840 active; shares compounds with VDR inh; Potency, µM, hits mostly inhibitors; VDR-coactivator inhibition assay, qHTS confirmation; further: potency means the concentration at half of the fitted maximal effect
VDR FP = qHTS for Inhibitors of the vitamin D receptor (VDR): Hit Validation using a Fluorescein Assay | VDR-coactivator binding, fluorescein fluorescence polarization | 48% of 840 active | Potency, µM (highest dose often 57.1 µM), inactives show top-dose activity change, negative = inhibition, usual class: inhibitors | shares compounds with VDR inh; further: potency means the concentration at half of the fitted maximal effect
VDR bla reporter = qHTS for Inhibitors of the vitamin D receptor (VDR): Hit Validation using a Beta-Lactamase Assay; shares compounds with VDR inh; VDR beta-lactamase reporter cells, FRET ratio; cells co-treated with VDR agonist LG190178; Potency, µM (top dose mostly 46.1 µM), for the others: at the highest dose activity change, negative = inhibition, actives largely listed as inhibitors; 23% of 840 active; AID 602202, 2012; further: potency means the concentration at half of the fitted maximal effect; on the % scale 0 is the no-effect control and ±100 the full control effect
VDR cytotox = qHTS for Inhibitors of the vitamin D receptor (VDR): Hit Validation using a Cytotoxicity Assay; shares compounds with VDR inh; cytotoxicity counter-screen, cell viability, qHTS; Potency, µM (series often up to 48.3 µM), for the others: at the top dose activity change, negative = cytotoxicity, actives largely listed as cytotoxic; 18% of 840 active;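 further: potency means the concentration at half of the fitted maximal effect; plate controls were DMSO for no effect and high-concentration cycloheximide for full effect; nearly all actives have a fitted effect of over 75% in size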
* marks the source's active call; other numbers are inactive results; u = inconclusive; x = not tested or not shown; ! = not confirmed by another sample; [ ] = another dose, or the depositor's remark. Unless noted, the call rests on the fitted dose curve; in most records, active means well fitted curve in the direction sought with a large enough effect; inconclusive means small, poorly fitted or top-dose-only effect, or another doubt; inactive means no such curve, though single readings can be large; an effect the other way counts as inactive or inconclusive.

SMILES | Sfp PPTase inh | CCT chaperon mod | G9a inh | Mm-Cpn inhibitor | PLK1 PBD inh | VDR inh | VDR confirm | VDR FP | VDR bla reporter | VDR cytotox | others
COc1ccc(-c2ccc(-c3noc(-c4cc(OC)cc(OC)c4)n3)c(OC)n2)cc1 | x | x | 15%[59 µM] | x | x | -7% | x | x | x | x
CCCCCCc1cc2cc(-c3nnc(-c4cccc(Cl)c4)o3)c(=O)oc2cc1O | x | x | 7%[59 µM] | x | x | -15% | x | x | x | x
O=C(NCc1cccnc1)/C(=C\c1ccc(-c2ccc(Br)cc2)o1)S(=O)(=O)c1ccccc1 | 2% | -4 | 14µM* | -4% | u | 40µM* | 34* | u | 5.8µM* | 21µM*
CCOc1ccc(NC(=O)Cn2c(=O)n(-c3cccc(Cl)c3)c(=O)c3c2c2cc(C)ccc2n3C)cc1 | x | x | 28%[59 µM] | x | x | -1% | x | x | x | x
CCOc1ccc(/C=C/C(=O)c2cc(Br)ccc(=O)c2O)cc1 | 20µM* | 0 | 7.9µM* | -3% | u | 50µM* | 13* | 12% | 10% | 12%
Cc1csc(NC(=O)CSc2nc(C)cs2)n1 | 1% | 1 | -21%[12.7 µM] | 2% | -5% | -2% | x | x | x | x
Cc1cc(C)c(OCCCCn2cnc3ccccc3c2=O)c(C)c1 | -11% | 1 | x | 2% | 0% | -2% | x | x | x | x
Cc1nnc(NC(=O)c2nc(S(=O)(=O)Cc3ccccc3)ncc2Cl)s1 | u | -1 | 40µM* | -3% | -22% | u | 16* | 13µM* | 2.3µM* | 4.2µM*
COc1ccc(CC2=CC(=O)c3ccccc3C2=O)cc1 | 25µM* | 1 | x | -5% | u | 20µM* | 4.2* | 3.2µM* | u | 16µM*
CCc1ccc(-c2cn3c(n2)sc2cc(C(=O)NCCC4=CCCCC4)ccc23)cc1 | x | x | u | x | x | 9% | x | x | x | x
O=S(=O)(Nc1cc2nc3ccccc3nc2n1Cc1ccccc1)c1ccc(Cl)cc1 | 56µM* | -2 | 15%[59 µM] | -30% | u | 40µM* | 30* | 33% | u | u
Nc1cccc2c1C(=O)N(C(=O)/C=C/c1ccc(F)cc1)C2=O | -21% | 2 | -10% | -5% | u | 28µM* | 9.5* | 10µM* | -1% | 30%
CCCOc1ccc(C(=O)CCCC(=O)c2ccc(OCCC)cc2)cc1 | 15% | -1 | x | -3% | 6% | -7% | x | x | x | x
CCOC(=O)N1CCN(CCC(=O)c2ccc(Cl)cc2)CC1 | 50µM* | -1 | u | -1% | 12µM* | 35µM* | 12* | 11µM* | u | u
CCOc1cc(/C=C2\C(=N)N3N=C(N4CCCCC4)SC3=NC2=O)ccc1OC(=O)c1ccco1 | u | -1 | u | -3% | u | -29% | x | x | x | x
O=C(/C=C\c1ccccc1OC(=O)c1ccccc1F)c1cc2ccccc2o1 | u | 1 | 45µM* | -15% | -16% | 14µM* | u | 3.5µM* | u | u
COC(=O)c1ccc(Cl)cc1NC(=O)N1CCCn2nc(C)cc21 | x | x | 4%[59 µM] | x | x | 11% | x | x | x | x
CSc1ccc(/C=C/C(=O)c2c(O)cc(C)oc2=O)cc1 | 13% | -2 | u | -1% | -7% | u | 5.3* | 152% | u | u
O=c1[nH]c(/C=C\c2cccc(Cl)c2)nc(O)c1[N+](=O)[O-] | -9% | -4 | u | -1% | 0% | 28µM* | 13* | u | 20% | 16%
CC1C/C(=C/c2ccncc2)C(=O)/C(=C/c2ccncc2)C1 (stereo not given) | u | -38* | -5%[59 µM] | -1% | -27% | 22µM* | 6.7* | 3.5µM* | 5.2µM* | 21µM*
CCCCC1C(=O)N(c2ccccc2)N(c2ccc(O)cc2)C1=O (stereo not given) | -22% | 0 | 3.5µM*! | -3% | 24µM* | 11µM*! | u | 14µM* | 6.5µM* | 21µM*
CCN(CC)CCN1C(=O)C(O)=C(C(=O)c2cccs2)C1c1ccc(C)o1 (stereo not given) | -3% | -4 | u | 1% | -9% | 1% | x | x | x | x
O=C1/C(=C/c2cccc([N+](=O)[O-])c2)CCc2ccccc21 | 0% | 0 | u | -2% | -15% | u | 13* | 25µM* | u | u
COCCNC(=O)c1cc2n(n1)CCCN(Cc1ccc(C)cc1)C2=O | x | x | 2%[59 µM] | x | x | 2% | x | x | x | x
COC1=C(C)C(O)=C(C(=O)/C=C/c2ccccc2)C(=O)C1(C)C | 2% | 1 | -12%[59 µM] | -1% | -3% | 20µM* | 17* | 20µM* | u | -3%
CC1(C)C(=O)NC2=C1C(=O)C(=O)c1ccccc12 | 50µM*! | x | x | x | x | 45µM* | x | x | x | x | USP1 UbRho=0.83µM*
O=c1c(-c2cc(F)cc(F)c2)nc2cnc(N3CCOCC3)nc2n1-c1ccccc1 | 0% | x | 1%[12.7 µM] | x | x | -13% | x | x | x | x
C/C(=C\c1ccc(C(=O)O)cc1)c1ccc2c(c1)C(C)(C)CCC2(C)C | 40% | 2 | 16µM*! | -2% | 27µM* | -1% | x | x | x | x | USP1 UbRho=u
